Experimental data taken from PubChem BioAssay (NCI).
Compounds without any hit were thinned out: in the full panel of roughly 83,000, 20% have a hit.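 Treatment: one concentration, 48 hours, 96-well format. Scoring: percent growth, with anything below 10 considered active.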 Active and inactive are the calls of the source.

What follows are compounds tested on MDA-MB-468 breast (assay: NCI-60 one-dose screen, 48 h (100 = growth as untreated, 0 = no growth, -100 = all killed)). Conditions: 10 µM unless noted.

SMILES	growth
CCCc1cc2cc(-n3nc(C)c4c3CC(C)(C)CC4=O)cc(NC3CCC(O)CC3)c2c(=O)[nH]1 (stereo not drawn)	-0.951% (active)
CC(=O)c1ccc(NC(=O)CSc2nnc(-c3cc(-c4ccc(Cl)cc4)nc4ccccc34)o2)cc1	115% (inactive)
FC(F)(F)Oc1cccc(-c2cc(NCCCCCCNc3cc(-c4cccc(OC(F)(F)F)c4)nc4ccc(N5CCCC5)cc34)c3cc(N4CCCC4)ccc3n2)c1	-68.1% (active)
O=C1c2ccccc2C(=O)c2c1oc1c2c(=O)[nH]c2ccccc21	-8.43% (active)
Cc1[nH]c2ccccc2c1/C=N/Nc1ncnc2sc3c(c12)CCN(CC(=O)OC(C)(C)C)C3	47.5% (inactive)
CN(C)c1cnccn1	56.1% (inactive)
Cc1c(C(C)(C)C)cc(C(C)(C)C)c2c1CN(C)CO2	122% (inactive)
O=C(CC(=O)c1cccc(Cl)c1)c1cccc(Cl)c1	41.7% (inactive)
O=C(NCCCCCCNC(=O)OCc1ccc2c(Cl)cc(Cl)c(O)c2n1)OCc1ccc2c(Cl)cc(Cl)c(O)c2n1	-62.7% (active)
Cc1nc2scc(-c3ccc(Cl)cc3)n2c(=O)c1CCN1CCOCC1	112% (inactive)
O[C@@H]1CO[C@H]2[C@@H]1OC[C@@H]2O	96.3% (inactive)
COc1ccccc1-n1cnc(N)c1C(=O)c1cc(OC)c(OC)c(OC)c1	39.3% (inactive)
CC(C)/C=C/CC[C@](C)(O)[C@H]1CC[C@]2(C)[C@@H]1CC[C@@H]1[C@@]3(C)C/C(=C/c4cccc(C(F)(F)F)c4)C(=O)C(C)(C)[C@@H]3CC[C@]12C	104% (inactive)
